Hits are enriched below; roughly 0.9% of the tested compounds scored in any of these assays.
TDP1 inh: blocks human tyrosyl-DNA phosphodiesterase 1. Q9NUW8. 350,000 tested, 0.28% active. recombinant TDP1, AlphaScreen DNA substrate cleavage. Potency, µM (series often up to 130 µM), for inactives: at the top dose activity change, negative = inhibition, usual class: inhibitors. AID 485290; also: nearly all actives have a fitted effect of over 40% in size
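Compounds were preincubated with Tdp1 (1 nM final) for 15 min at room temperature before substrate (15 nM final) started a 5 min reaction; beads (10 ug/ml final) were then added for 10 min before AlphaScreen detection.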
KAT2A inh: blocks human GCN5L2 histone acetyltransferase. GCN5L2 HAT assay, ThioGlo1 CoA-SH fluorescence. Potency, µM (top dose mostly 58.9 µM), without a hit: top-dose activity change, negative = inhibition, usual class: inhibitors. 390,000 tested, 0.21% active. AID 504327
Target sequence (Q92830 whole entry, looked up): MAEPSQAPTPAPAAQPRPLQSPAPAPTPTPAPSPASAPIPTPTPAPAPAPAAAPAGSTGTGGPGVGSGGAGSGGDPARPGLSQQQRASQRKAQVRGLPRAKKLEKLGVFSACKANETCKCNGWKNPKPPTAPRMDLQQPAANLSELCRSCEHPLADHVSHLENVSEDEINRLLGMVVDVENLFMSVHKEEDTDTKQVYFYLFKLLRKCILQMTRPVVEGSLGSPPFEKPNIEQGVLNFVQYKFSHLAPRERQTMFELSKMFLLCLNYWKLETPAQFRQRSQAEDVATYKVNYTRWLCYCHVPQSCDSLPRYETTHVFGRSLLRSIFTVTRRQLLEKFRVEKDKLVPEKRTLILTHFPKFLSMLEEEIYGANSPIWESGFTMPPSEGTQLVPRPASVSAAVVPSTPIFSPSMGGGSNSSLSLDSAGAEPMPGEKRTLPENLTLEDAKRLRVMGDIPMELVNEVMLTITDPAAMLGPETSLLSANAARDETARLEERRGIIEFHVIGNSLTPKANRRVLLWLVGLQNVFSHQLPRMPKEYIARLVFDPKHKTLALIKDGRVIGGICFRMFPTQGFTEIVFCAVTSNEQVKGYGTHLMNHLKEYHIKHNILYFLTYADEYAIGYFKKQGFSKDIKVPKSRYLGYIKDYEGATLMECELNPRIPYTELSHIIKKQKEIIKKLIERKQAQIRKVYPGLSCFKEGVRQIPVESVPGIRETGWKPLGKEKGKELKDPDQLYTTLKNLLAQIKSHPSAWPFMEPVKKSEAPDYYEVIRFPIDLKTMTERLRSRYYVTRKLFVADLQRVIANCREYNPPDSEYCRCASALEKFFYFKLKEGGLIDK
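ThioGlo1-coupled HAT assay: 20nM GCN5L2, 70uM acetyl-CoA, 75uM H3(1-25) peptide, pH 7.5. Fluorescence read at 340/540nm at start and after 20 min at room temperature.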
RECQ1 helicase: RECQ1 (human) helicase inhibition; P46063; RECQ1 DNA unwinding, red fluorescence kinetic read; Potency, µM (top dose mostly 57.3 µM), without a hit: at the top dose activity, negative = inhibition, most hits filed as inhibitors; 240,000 tested, 0.54% active;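 also: plate controls were vehicle for no effect and no enzyme for full effect; nearly all actives have a fitted effect of over 30% in size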
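RECQ1T1 50 nM; forked duplex (20 bp + 30-nt ss tails) 200 nM, ATP 2 mM final; pH 8.0, 2 mM MgCl2, 2.5 ug/ml poly(dI-dC); 15 min compound preincubation; discontinuous kinetic read over 2 h at RT.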
BLM helicase inh: inhibitors of human Bloom syndrome helicase BLM | P54132 | recombinant BLM DNA unwinding, fluorescence dequenching | Potency, µM (titrated, usually from 56.1 µM), inactives show top-dose activity change, negative = inhibition, usual class: inhibitors | 350,000 tested, 0.2% active | AID 2528;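 also: plate controls were vehicle for no effect and no enzyme for full effect; nearly all actives have a fitted effect of over 35% in size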
LMNA splice mod: changes lamin A minigene splicing in HeLa cells | 200,000 tested, 0.01% active | Potency, µM (top dose mostly 46.1 µM), without a hit: at the top dose ratio change, negative = inhibition, usual class: inhibitors | HeLa LMNA splicing GFP/RFP minigene ratio, 48 h; active = well fitted inhibition curve with a large enough effect in the signal ratio, with a control signal flat, not every such curve was filed as active; inconclusive = small, poorly fitted or top-dose-only effect, or effect the other way, or a change in a side signal; the % refers to the signal ratio
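Read-out is the ratio of GFP to DsRed2 object intensity, acquired by 488 nm laser-scanning cytometry on HeLa lamin A-EGFP minigene reporter cells. Compound incubation 48 hrs at 37 °C in Opti-MEM with 2% FBS; DMSO 0.5% final.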
APE1 inh: inhibitors of human APE1 endonuclease | Potency, µM (top dose mostly 65.8 µM), without a hit: top-dose activity change, negative = inhibition, actives largely listed as inhibitors | recombinant APE1, TAMRA/BHQ-2 abasic DNA cleavage fluorescence | AID 2517 | 350,000 tested, 0.35% active;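 also: plate controls were vehicle for no effect and reference inhibitor for full effect; nearly all actives have a fitted effect of over 55% in size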
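Kinetic fluorescence read (525 ex/598 em nm, three reads 60 s apart) of AP-site incision; signal = third minus first read. Enzyme 0.75 nM, dual-labelled THF duplex 50 nM, compound preincubation 15 min RT.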
The depositor's hits bear a star; i = inactive; ? = inconclusive; · = not tested or not shown; ! = not active in a repeat; [ ] = dose if it differs, or a comment. Unless noted, calls follow the shape of the dose curve; as a rule, active = well fitted curve in the direction sought with a large enough effect; inconclusive = small, poorly fitted or top-dose-only effect, or another doubt; inactive = no such curve, though single readings can be large; an effect the other way counts as inactive or inconclusive. Unless noted, % is scaled to controls: 0 for no effect and ±100 for the full control effect; potency is read from the fitted curve at half-maximal effect.

SMILES	TDP1 inh	KAT2A inh	RECQ1 helicase	BLM helicase inh	LMNA splice mod	APE1 inh
CCOC(=O)CSc1nc2ccccc2c(=O)n1CCc1ccc(OC)c(OC)c1	-1%	-7%	·	0%	-13%[46 µM]	·
CCOC(=O)N1CCc2c(sc3c2c(=O)n(-c2ccc(Cl)cc2)c(=O)n3CC(=O)Nc2ccccc2)C1	3%	3%	·	0%	?	·
COc1ccc(CNCCc2ccc([N+](=O)[O-])cc2)c(OC)c1OC	·	-8%	·	6%	·	-4%
O=C(O)/C(=C\c1ccc(Cl)cc1)c1ccc(S(=O)(=O)N2CCCC2)s1	·	-13%	·	·	·	-7%
COc1ccc(CN(Cc2ccccc2)C(=O)c2ccccc2N)cc1COc1ccc(NC(C)=O)cc1	1%	·	·	·	·	·
Cn1c2cc(B(O)O)sc2c2cnn(Cc3c(F)cccc3F)c(=O)c21	·	-1%	·	·	·	21µM*
O=C1COc2cc(S(=O)(=O)NCc3ccco3)c(Cl)cc2N1	56µM*	-14%	·	-12%	-5%[46 µM]	-20%
O=C(CCS(=O)(=O)c1ccccc1Cl)NCc1ccc(F)cc1	0%	-2%	-3%	0%	·	7%
O=C(O)c1cc(O)c2c(c1)[C@H]([C@H]1c3cc(C(=O)O)cc(O)c3C(=O)c3c(O[C@@H]4O[C@H](CO)[C@@H](O)[C@H](O)[C@H]4O)cccc31)c1cccc(OC3O[C@H](CO)[C@@H](O)[C@H](O)[C@H]3O)c1C2=O (some centres not stated)	·	0.71µM*	·	·	·	0.067µM*
CN(Cc1ccco1)c1cc(-c2ccc3c(c2)OCO3)ncn1	·	28µM*	-6%	-4%	28%	?
Nc1ccc2nc(-c3cccc(-c4nc5ccc(N)cc5[nH]4)n3)[nH]c2c1	·	-8%	·	14µM*	·	-90%
Cc1ccc(/C=C2/Sc3ccc(C(=O)NCc4ccccn4)cc3NC2=O)cc1	32µM*	-26%	·	-12%	·	5%
CCc1ccc(OCC(=O)N(Cc2ccc(OC)cc2)C2CCS(=O)(=O)C2)cc1 (configuration not stated)	12%	0%	·	-7%	?	·
CC(C)(C)OC(=O)C[C@@H]1C/C=C\C[C@H](CC(=O)NCCO)C(=O)N2CCC[C@H]2COC1=O	-14%	0%	·	·	·	6.7µM*
CCN1C(=O)[C@@H]2[C@H]3C(=CC[C@@H]2C1=O)C1(OCCCO1)[C@H]1O[C@@H]1[C@H]3O	-5%[21 µM]	·	-13%[11.5 µM]	-9%[12.4 µM]	·	-7%[12.4 µM]
CCCCc1c(C(=O)O)cc(OC)cc1C(=O)O	1%	-1%	-3%	0%	6%	2%
NC(=O)C1CCN(C2=C(Cl)C(=O)c3ccccc3C2=O)CC1	-5%	-15%	2%	-10%	?	1%
CN(C)c1ncc2nc(-c3ccc(Cl)cc3)c(=O)n(Cc3ccc(F)cc3)c2n1	·	-27%	-6%	1%	5%	32µM*
COc1ccc([C@H]2[C@H](c3ccccc3)C(=O)N2Cc2ccccc2)cc1COc1ccc(NC(C)=O)cc1	0%	·	·	·	·	·
Cn1cccc1-c1cc(C(=O)N/N=C/c2cc(Br)ccc2O)[nH]n1	79µM*	-4%	·	-15%	·	3%[12.4 µM]
CCCn1c(N)c(C(=O)CSc2nc3ncc(Cl)cc3[nH]2)c(=O)n(C)c1=O	28µM*	-6%	·	·	·	?
COc1ccc(-c2nn(-c3ccccc3)cc2C(=O)Nc2nccs2)cc1	12%	4%	i	-8%	?	-8%
CCCc1nc2c(=O)n(C)c(=O)nc-2n(C)n1	6%	-4%	?	2.8µM*	·	?
COc1cc(/C=C(\CCC(=O)O)c2nc3ccccc3s2)ccc1OCC(=O)Nc1c(Cl)cccc1Cl	28µM*	?	·	·	·	?
O=C(O)c1cccc(-n2sc3ccccc3c2=O)c1	0%	1.3µM*	·	·	·	-7%
SMILES	TDP1 inh	KAT2A inh	RECQ1 helicase	BLM helicase inh	LMNA splice mod	APE1 inh
COc1cccc(Nc2nc(C#N)nc(NC3CCCC3)n2)c1	-3%	·	·	·	·	·
O=c1cc(-c2ccccc2O)oc2c(O)c(O)ccc12	·	·	3.2µM*	-30%	·	3.5µM*
COc1c(OC(C)=O)ccc(/C=C/c2ccc3cccc(OC)c3n2)c1[N+](=O)[O-]	5%	-1%	-4%	-10%	?	-1%
COc1ccc(/C=C2\C(=O)NC(=S)N2C(=O)c2ccc(C)cc2)cc1	?	?	17%	25µM*	?	-2%
CC(NC(=O)c1cnc2ccccc2n1)c1ccccc1 (configuration not stated)	·	-6%	·	-12%	·	-8%
O=C(NNC(=O)c1cc(-c2ccco2)nc2ccccc12)c1ccccc1	1%	-22%	-3%	-15%	·	23%
O=C1NC(=S)N(C(=O)c2ccc(F)cc2)/C1=C/c1cccnc1	5%	?	-2%	-4%	·	0%
NS(=O)(=O)c1ccc(N2C(=O)C3CC=CCC3C2=O)cc1 (configuration not stated)	56µM*	-1%	i	-1%	-10%[46 µM]	?
COC(=O)C1CCN(C(=O)COC(=O)c2cc(-c3ccccc3)nc3ccc(OC)cc23)CC1	28µM*	-26%	·	·	·	?
C=C1C=C(C(F)F)n2ncc(C(=O)NCCc3ccccc3Cl)c2N1	·	·	·	·	·	23%
CNC(=O)C1(C(F)(F)F)CC(CCCO)CCCO1 (configuration not stated)	7%	·	-4%	4%	·	-2%
COc1ccc(NC(=O)CSc2ccc3c4c(cccc24)C(=O)c2ccccc2-3)cc1	4%	22µM*	-5%	-4%	4%	4%
CCN1/C(=C/C(C)=C/c2sc3ccccc3[n+]2CC)Sc2ccccc21	8%	-6%	13µM*	?	·	-14%
COc1ccccc1/C=c1\sc2nc(-c3ccccc3OC)nn2c1=O	4%	-3%	-9%	0%	12%	-4%
CC(=O)Nc1ccn(C2OC(C(COC(C)=O)NC(=O)C(Cc3ccccc3)NC(=O)OC(C)(C)C)C(OC(C)=O)C2OC(C)=O)c(=O)n1 (configuration not stated)	4%	·	i	1%	·	0%
COc1cc(O)c(C(=O)/C=C/c2ccc(O)c(OC)c2)c(OC)c1	10µM*	21%	-17%	-4%	·	?
